Laboratory results reported in PubChem BioAssay AID1159580 (chemical genetic matrix, 2015).
“And” between values parts separate entries of the source, which are not always exact repeats. Equal entries are not always repeated. The campaign covered roughly 5,500 compounds. About 2,000 (36%) were called active. Not shown: some 18% with an inconclusive outcome. Rule as the data show it: active = normalized growth mostly below about 0.91 (no sharp cut-off); inconclusive = no clear call, values can overlap the other calls; inactive = mostly above about 0.92. The list shows a part of the results.

Assay: chemical genetic growth profiling, strain panel (AID 1159580);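 also: tested at 20 µM; growth read once vehicle control cultures reached saturation at 30 °C; 1 = growth at the plate median or of vehicle wells; lower values mean less growth of the strain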
Conditions: S. cerevisiae deletion strains, growth OD

Measured: normalized growth

Nc1ncnc2c1ncn2[C@@H]1O[C@H](CO)[C@@H](O)[C@H]1O
inactive: locus YAL021C, strain ccr4, stronger effect = lower value 0.97 | locus YAL026C, strain drs2, stronger effect = lower value 0.989 | locus YAL030W, strain snc1, stronger effect = lower value 0.995 | locus YBL061C, strain skt5, stronger effect = lower value 0.98 | locus YBR009C, strain hhf1, stronger effect = lower value 0.987 | locus YBR021W, strain FUR4, stronger effect = lower value 1.13 | locus YBR023C, strain chs3, stronger effect = lower value 0.972 | locus YBR171W, strain sec66, stronger effect = lower value 0.968 | locus YBR229C, strain ROT2, stronger effect = lower value 0.951 | locus YBR231C, strain swc5, stronger effect = lower value 1 | locus YBR279W, strain paf1, stronger effect = lower value 0.991 | locus YCL011C, strain gbp2, stronger effect = lower value 0.975 | locus YCL016C, strain dcc1, stronger effect = lower value 0.953 | locus YCL029C, strain bik1, stronger effect = lower value 0.972 | locus YCL061C, strain MRC1, stronger effect = lower value 0.966 | locus YCL069W, strain vba3, stronger effect = lower value 0.985 | locus YCR088W, strain abp1, stronger effect = lower value 0.994 | locus YDL005C, strain med2, stronger effect = lower value 0.992 | locus YDL035C, strain GPR1, stronger effect = lower value 0.987 | locus YDL040C, strain nat1, stronger effect = lower value 0.99 | locus YDL074C, strain BRE1, stronger effect = lower value 1.02 | locus YDL101C, strain DUN1, stronger effect = lower value 0.97 | locus YDL134C, strain PPH21, stronger effect = lower value 0.983 | locus YDL185W, strain tfp1, stronger effect = lower value 0.955 | locus YDL192W, strain arf1, stronger effect = lower value 0.982 | locus YDR001C, strain nth1, stronger effect = lower value 0.986 | locus YDR069C, strain doa4, stronger effect = lower value 1.02 | locus YDR101C, strain arx1, stronger effect = lower value 1.03 | locus YDR137W, strain rgp1, stronger effect = lower value 0.96 | locus YDR159W, strain sac3, stronger effect = lower value 0.994 | locus YDR162C, strain NBP2, stronger effect = lower value 0.948 | locus YDR195W, strain ref2 1.01 | locus YDR297W, strain sur2, stronger effect = lower value 0.985 | locus YDR318W, strain mcm21, stronger effect = lower value 0.973 | locus YDR334W, strain swr1, stronger effect = lower value 0.986 | locus YDR335W, strain msn5, stronger effect = lower value 0.987 | locus YDR388W, stronger effect = lower value 0.948 | locus YDR392W, strain spt3, stronger effect = lower value 0.904 | locus YDR502C, strain sam2, stronger effect = lower value 0.997 | locus YEL003W, strain gim4, stronger effect = lower value 0.994 | locus YEL037C, strain rad23, stronger effect = lower value 0.99 | locus YEL061C, strain CIN8 (second series), stronger effect = lower value 0.987 | locus YEL061C, strain CIN8, stronger effect = lower value 0.986 | locus YER015W, strain faa2, stronger effect = lower value 0.986 | locus YER016W, strain bim1, stronger effect = lower value 0.997 | locus YER110C, stronger effect = lower value 0.975 | locus YER111C, strain swi4, stronger effect = lower value 0.977 | locus YER155C, strain BEM2 (second series), stronger effect = lower value 1.01 | locus YER155C, strain BEM2, stronger effect = lower value 0.974 | locus YER167W, strain BCK2, stronger effect = lower value 0.988 | locus YFR010W, strain ubp6, stronger effect = lower value 0.99 | locus YGL078C, strain dbp3, stronger effect = lower value 0.986 | locus YGL086W, strain mad1, stronger effect = lower value 1.03 | locus YGL167C, strain pmr1, stronger effect = lower value 0.981 | locus YGL173C, strain kem1, stronger effect = lower value 0.98 | locus YGL227W, strain vid30, stronger effect = lower value 0.987 | locus YGL240W, strain doc1, stronger effect = lower value 0.989 | locus YGL248W, strain PDE1, stronger effect = lower value 0.979 | locus YGL253W, strain hxk2, stronger effect = lower value 0.988 | locus YGR135W, strain pre9, stronger effect = lower value 0.975 | locus YGR229C, strain SMI1, stronger effect = lower value 1 | locus YGR252W, strain gcn5, stronger effect = lower value 0.959 | locus YHR013C, strain ard1, stronger effect = lower value 0.955 | locus YHR027C, strain rpn1, stronger effect = lower value 0.981 | locus YHR030C, strain SLT2, stronger effect = lower value 0.994 and 1.01 | locus YHR079C, strain IRE1 (second series), stronger effect = lower value 0.982 | locus YHR079C, strain IRE1, stronger effect = lower value 1.03 | locus YHR094C, strain hxt1, stronger effect = lower value 0.97 | locus YHR129C, strain ARP1, stronger effect = lower value 0.995 | locus YHR142W, strain chs7, stronger effect = lower value 0.939 | locus YHR200W, strain rpn10, stronger effect = lower value 0.986 | locus YIL066C, strain RNR3, stronger effect = lower value 0.978 | locus YIL073C, strain SPO22, stronger effect = lower value 0.947 | locus YIL125W, strain kgd1, stronger effect = lower value 0.98 | locus YIR030C, strain dcg1, stronger effect = lower value 0.976 | locus YJL092W, strain hpr5, stronger effect = lower value 0.984 | locus YJL095W, strain BCK1 (second series), stronger effect = lower value 0.987 | locus YJL095W, strain BCK1, stronger effect = lower value 0.983 and 1.02 | locus YJL115W, strain asf1, stronger effect = lower value 0.987 | locus YJL129C, strain trk1, stronger effect = lower value 0.972 | locus YJL134W, strain LCB3, stronger effect = lower value 0.985 | locus YJL154C, strain vps35, stronger effect = lower value 0.999 | locus YJL164C, strain tpk1, stronger effect = lower value 0.981 | locus YJL166W, strain qcr8, stronger effect = lower value 0.969 | locus YJL168C, strain set2, stronger effect = lower value 0.99 | locus YJL187C, strain SWE1 (second series), stronger effect = lower value 0.968 | locus YJL187C, strain SWE1, stronger effect = lower value 0.992 | locus YJR043C, strain POL32, stronger effect = lower value 0.992
